From PubChem BioAssay (Tox21)
Inconclusive results are not listed. Activity calls are given as the source filed them. Unless noted, the call rests on the fitted dose curve; in most records, active means well fitted curve in the direction sought with a large enough effect in the repeat runs; inconclusive means weak or mixed curves; inactive means flat fitted curve, though single readings scatter.

Assays:
[1] = qHTS assay to test for compound auto fluorescence at 535 nm (green) in HEK293 cells (AID 720680); conditions: green autofluorescence 485/535 nm; series mostly up to 91.3 µM
[2] = qHTS assay to test for compound auto fluorescence at 460 nm (blue) in HEK293 cell free culture (AID 720681); conditions: cell-free medium, autofluorescence 405/460 nm (blue); series mostly up to 91.3 µM
Summary of the method: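 Blue fluorescence (Ex 405/Em 460 nm, triamterene-equivalent) was read immediately after pin transfer of compound or DMSO into medium (DMEM, 10% FBS) without cells.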

[3] = qHTS assay to test for compound auto fluorescence at 535 nm (green) in HEK293 cell free culture (AID 720682); conditions: cell-free medium, green autofluorescence 485/535 nm, stronger effect = higher value; series mostly up to 91.3 µM
Summary of the method: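 Using fluorescein as calibrant, autofluorescence was quantified at 485/535 nm in cell-free DMEM containing 10% FBS after pintool addition of compound or vehicle.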

[4] = qHTS assay to test for compound auto fluorescence at 590 nm (red) in HEK293 cell free culture (AID 720683); conditions: cell-free medium autofluorescence, Ex540/Em590 red; series mostly up to 91.3 µM
Summary of the method: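 Red-channel autofluorescence of compounds in culture medium (DMEM, 10% FBS), no cells, measured at 540/590 nm. Rose Bengal sodium is the reference fluorophore for equivalence.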

[5] = qHTS assay to test for compound auto fluorescence at 590 nm (red) in HepG2 cell free culture (AID 720684); conditions: cell-free medium autofluorescence, red 540/590 nm; series mostly up to 91.3 µM
Summary of the method: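 No cells present: MEM + 10% FBS only. Compound pinned in, red label read (540/590 nm). Activity = fluorescence equivalent to Rose Bengal sodium.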

[6] = qHTS assay to test for compound auto fluorescence at 460 nm (blue) in HepG2 cell free culture (AID 720685); conditions: Cell-free culture medium, blue autofluorescence 405/460 nm; series mostly up to 91.3 µM
Summary of the method: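 Cell-free plates of MEM plus 10% FBS received 23 nL compound or DMSO vehicle; blue-channel (405/460 nm) intensity scored against triamterene as reference fluorophore.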

[7] = qHTS assay to test for compound auto fluorescence at 535 nm (green) in HepG2 cell free culture (AID 720686); conditions: Cell-free medium, green autofluorescence 485/535 nm; series mostly up to 91.3 µM
[8] = qHTS assay to test for compound auto fluorescence at 460 nm (blue) in HepG2 cells (AID 720687); conditions: autofluorescence 405/460 nm, 1 h; series mostly up to 91.3 µM
Summary of the method: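 Blue-channel autofluorescence (Ex/Em 405/460 nm, triamterene-equivalent) was measured after 1 hr compound exposure at 37 C, 5% CO2. Cells were HepG2, plated overnight at 37 C in MEM plus 10% FBS.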

[9] = biological target: Glucocorticoid receptor (Homo sapiens) (UniProt P04150); assay: qHTS assay to identify small molecule antagonists of the glucocorticoid receptor (GR) signaling pathway (AID 720692; active means well fitted inhibition curve with a large enough effect in the signal ratio in the repeat runs, not every such curve was filed as active; the % refers to the signal ratio); conditions: GR-bla HeLa, beta-lactamase FRET ratio, dexamethasone-stimulated, 18 h; series mostly up to 58.5 µM
Glucocorticoid receptor (Homo sapiens), sequence (P04150 whole entry, looked up): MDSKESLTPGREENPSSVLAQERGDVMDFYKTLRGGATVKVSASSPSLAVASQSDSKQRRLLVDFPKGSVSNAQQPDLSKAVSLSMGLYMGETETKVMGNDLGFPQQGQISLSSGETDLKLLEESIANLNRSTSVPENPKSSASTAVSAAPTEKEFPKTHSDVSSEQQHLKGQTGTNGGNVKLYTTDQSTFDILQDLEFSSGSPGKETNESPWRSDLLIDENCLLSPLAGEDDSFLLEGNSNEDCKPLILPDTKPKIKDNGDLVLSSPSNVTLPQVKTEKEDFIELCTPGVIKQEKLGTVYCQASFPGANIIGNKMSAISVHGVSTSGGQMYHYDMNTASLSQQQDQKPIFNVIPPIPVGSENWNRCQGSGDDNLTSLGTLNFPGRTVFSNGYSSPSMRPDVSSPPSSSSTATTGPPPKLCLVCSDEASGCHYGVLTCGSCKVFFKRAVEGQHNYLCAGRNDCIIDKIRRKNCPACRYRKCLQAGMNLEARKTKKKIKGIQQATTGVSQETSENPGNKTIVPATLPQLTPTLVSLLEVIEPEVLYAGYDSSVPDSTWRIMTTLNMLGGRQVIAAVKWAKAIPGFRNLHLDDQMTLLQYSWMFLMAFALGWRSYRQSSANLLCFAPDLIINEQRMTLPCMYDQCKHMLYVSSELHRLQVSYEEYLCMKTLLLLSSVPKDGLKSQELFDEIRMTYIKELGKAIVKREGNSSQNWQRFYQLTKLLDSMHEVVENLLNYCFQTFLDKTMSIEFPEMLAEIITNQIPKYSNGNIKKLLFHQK
Summary of the method: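 GRE-bla HeLa line, dex-stimulated (5 nM final). Compound exposure 18 h, 37 C. Beta-lactamase FRET read after 2 h RT substrate.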

[10] = biological target: Glucocorticoid receptor (Homo sapiens) (UniProt P04150); assay: qHTS assay to identify small molecule agonists of the glucocorticoid receptor (GR) signaling pathway (AID 720691; active means well fitted activation curve with a large enough effect in the signal ratio in the repeat runs, not every such curve was filed as active; the % refers to the signal ratio); conditions: GR-bla HeLa, beta-lactamase reporter ratio, 18 h; series mostly up to 62.4 µM
Summary of the method: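 A HeLa cervical cancer line expressing GR and a glucocorticoid response element-driven beta-lactamase gene is treated with compounds for 18 h; LiveBLAzer B/G FRET substrate is then applied and fluorescence read.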
On the % scale 0 is the no-effect control and ±100 the full control effect.

O=C1CCCCCCCCCCC(=O)OCCO1
inactive: outcome [1] | outcome [2] | outcome [3] | outcome [4] | outcome [5] | outcome [6] | outcome [7] | outcome [8] | Potency [9]

CC(C)C[C@H](NC(=O)OCC1c2ccccc2-c2ccccc21)C(=O)O
inactive: outcome [1] | outcome [2] | outcome [3] | outcome [4] | outcome [5] | outcome [6] | outcome [7] | outcome [8] | Potency [9]

c1ccc(CN(CC2=NCCN2)c2ccccc2)cc1
inactive: outcome [1] | outcome [2] | outcome [3] | outcome [4] | outcome [5] | outcome [6] | outcome [8]

Cc1cc(S(=O)(=O)O)c(N)cc1Cl
inactive: outcome [1] | outcome [2] | outcome [3] | outcome [4] | outcome [5] | outcome [6] | outcome [8] | Potency [10] | Potency [9]

CCN(CC)C(=O)N(CC)CC
inactive: outcome [1] | outcome [2] | outcome [3] | outcome [4] | outcome [5] | outcome [6] | outcome [8] | Potency [10] | Potency [9]

Cc1c(C(=O)NCCO)[n+](=O)c2ccccc2n1[O-]
inactive: outcome [1] | outcome [2] | outcome [3] | outcome [4] | outcome [5] | outcome [6] | outcome [8] | Potency [10] | Potency [9]

NCCCN1CCN(CCCN)CC1
inactive: outcome [1] | outcome [2] | outcome [3] | outcome [4] | outcome [5] | outcome [6] | outcome [7] | outcome [8] | Potency [9]

O=c1oc2c(O)c(O)cc3c(=O)oc4c(O)c(O)cc1c4c23
inactive: outcome [1] | outcome [2] | outcome [3] | outcome [4] | outcome [5] | outcome [6] | outcome [7] | outcome [8] | Potency [9]

O=C(Cl)c1cccc([N+](=O)[O-])c1
inactive: outcome [1] | outcome [2] | outcome [3] | outcome [4] | outcome [5] | outcome [6] | outcome [8] | Potency [10] | Potency [9]

CS(=O)(=O)c1ccc([C@@H](O)[C@@H](CF)NC(=O)C(Cl)Cl)cc1
inactive: fluorescence, % of fluorescein [1] 0.0111% [at 18.6 µM] | fluorescence, % of fluorescent control [2] 0.0627% [at 18.6 µM] | activity change [3] -0.0234% [at 18.6 µM] | fluorescence, % of fluorescent control [4] -0.0638% [at 18.6 µM] | fluorescence, % of Rose Bengal [5] 0.294% [at 18.6 µM] | fluorescence, % of fluorescent control [6] -0.0062% [at 18.6 µM] | fluorescence, % of fluorescent control [8] -0.0647% [at 18.6 µM] | Potency [10] | Potency [9]

CN1CCN(C2=Nc3cc(F)ccc3Cc3ccccc32)CC1
inactive: outcome [1] | outcome [2] | outcome [3] | outcome [4] | outcome [5] | outcome [6] | outcome [7] | outcome [8] | Potency [9]

CCN[C@H]1CN(CCCOC)S(=O)(=O)c2sc(S(N)(=O)=O)cc21
inactive: fluorescence, % of fluorescein [1] -0.0786% [at 18.6 µM] | fluorescence, % of fluorescent control [2] 0.113% [at 18.6 µM] | activity change [3] -0.0447% [at 18.6 µM] | fluorescence, % of fluorescent control [4] -0.021% [at 18.6 µM] | fluorescence, % of Rose Bengal [5] 0.0022% [at 18.6 µM] | fluorescence, % of fluorescent control [6] -0.0073% [at 18.6 µM] | fluorescence, % of fluorescent control [8] -0.117% [at 18.6 µM] | Potency [10]

C[C@@H]1CN(c2c(F)c(N)c3c(=O)c(C(=O)O)cn(C4CC4)c3c2F)C[C@H](C)N1
inactive: outcome [1] | outcome [2] | outcome [3] | outcome [4] | outcome [5] | outcome [6] | outcome [7] | outcome [8] | Potency [9]

CC1(C)C(=O)N(Cl)C(=O)N1Br
inactive: outcome [1] | outcome [2] | outcome [3] | outcome [4] | outcome [5] | outcome [6] | outcome [8] | Potency [10] | Potency [9]

O=C(O[C@@H](C(=O)O)[C@@H](OC(=O)c1ccccc1)C(=O)O)c1ccccc1
inactive: outcome [1] | outcome [2] | outcome [3] | outcome [4] | outcome [5] | outcome [6] | outcome [7] | outcome [8] | Potency [10] | Potency [9]

Cc1cc(NS(=O)(=O)c2ccc(N)cc2)nc(C)n1
inactive: outcome [1] | outcome [2] | outcome [3] | outcome [4] | outcome [5] | outcome [6] | outcome [8]

FC(F)(F)C(F)(F)C(F)(F)C(F)(F)C(F)(F)C(F)(F)C(F)(F)C(F)(F)Br
inactive: outcome [1] | outcome [2] | outcome [3] | outcome [4] | outcome [5] | outcome [6] | outcome [8] | Potency [10] | Potency [9]

O=C(O)[C@@H]1CSCN1
inactive: outcome [1] | outcome [2] | outcome [3] | outcome [4] | outcome [5] | outcome [6] | outcome [8] | Potency [10] | Potency [9]

CC(=O)Nc1ccc(C)c(Cl)c1
inactive: outcome [1] | outcome [2] | outcome [3] | outcome [4] | outcome [5] | outcome [6] | outcome [7] | outcome [8] | Potency [9]

COc1ccc(Nc2ccc(OC)cc2)cc1
inactive: outcome [1] | outcome [2] | outcome [3] | outcome [4] | outcome [5] | outcome [6] | outcome [7] | outcome [8] | Potency [9]

CCOC(=O)c1ccccc1O
inactive: outcome [1] | outcome [2] | outcome [3] | outcome [4] | outcome [5] | outcome [6] | outcome [8] | Potency [10] | Potency [9]

NC(=O)Cc1cccc(C(=O)c2ccccc2)c1N
inactive: outcome [1] | outcome [2] | outcome [3] | outcome [4] | outcome [5] | outcome [6] | outcome [7] | outcome [8] | Potency [9]

CCOC(=O)COc1ccc2c(c1)CC(NCC(O)c1cccc(Cl)c1)CC2 (stereo not drawn)
inactive: outcome [1] | outcome [2] | outcome [3] | outcome [4] | outcome [5] | outcome [7] | outcome [8]

CCc1cc(Cl)c(OC)c(C(=O)NC[C@@H]2CCCN2CC)c1O
inactive: outcome [1] | outcome [2] | outcome [3] | outcome [4] | outcome [5] | outcome [7] | outcome [8] | Potency [10] | Potency [9]

CN1CCN(c2c(F)cc3c(=O)c(C(=O)O)cn4c3c2SCC4)CC1
inactive: outcome [1] | outcome [2] | outcome [3] | outcome [4] | outcome [5] | outcome [6] | outcome [8] | Potency [9]

CCCCNc1cc(C(=O)O)cc(S(N)(=O)=O)c1Oc1ccccc1
inactive: fluorescence, % of fluorescein [1] -0.0725% [at 18.6 µM] | fluorescence, % of fluorescent control [2] -0.0083% [at 18.6 µM] | activity change [3] -0.0379% [at 18.6 µM] | fluorescence, % of fluorescent control [4] -0.0094% [at 18.6 µM] | fluorescence, % of fluorescent control [6] -0.0399% [at 18.6 µM] | fluorescence, % of fluorescein control [7] 0.0191% [at 18.6 µM] | fluorescence, % of fluorescent control [8] -0.0058% [at 18.6 µM]

O=[N+]([O-])c1nccn1CO[C@@H](CO)[C@H](O)CO
inactive: outcome [1] | outcome [2] | outcome [3] | outcome [4] | outcome [5] | outcome [8] | Potency [10] | Potency [9]

CN1CCC[C@@H]1Cc1c[nH]c2ccc(CCS(=O)(=O)c3ccccc3)cc12
inactive: outcome [1] | outcome [2] | outcome [3] | outcome [4] | outcome [5] | outcome [7] | outcome [8]

COc1cc2c(cc1N)oc1ccccc12
inactive: outcome [1] | outcome [2] | outcome [3] | outcome [4] | outcome [5] | outcome [7] | outcome [8] | Potency [10] | Potency [9]

CCCCNCCCC
inactive: outcome [1] | outcome [2] | outcome [3] | outcome [4] | outcome [5] | outcome [7] | outcome [8] | Potency [10] | Potency [9]

Cc1cc2nc(N)sc2cc1C
inactive: outcome [1] | outcome [2] | outcome [3] | outcome [4] | outcome [5] | outcome [7] | outcome [8] | Potency [9]

Cc1cccc(C)c1NC(=O)CN1CCCCCC1
inactive: outcome [1] | outcome [2] | outcome [3] | outcome [4] | outcome [5] | outcome [7] | outcome [8] | Potency [10]

CNCCC(Oc1ccccc1OC)c1ccccc1 (stereo not drawn)
inactive: outcome [1] | outcome [2] | outcome [3] | outcome [4] | outcome [5] | outcome [8]

CN(C)C(=O)NC1(c2ccccc2)CCN(CCC[C@]2(c3ccc(Cl)c(Cl)c3)CCCN(C(=O)c3ccccc3)C2)CC1
inactive: fluorescence, % of fluorescein [1] -0.116% [at 18.6 µM] | fluorescence, % of fluorescent control [2] 0.05% [at 18.6 µM] | activity change [3] 0.0134% [at 18.6 µM] | fluorescence, % of fluorescent control [4] -0.159% [at 18.6 µM] | fluorescence, % of Rose Bengal [5] -0.0596% [at 18.6 µM] | fluorescence, % of fluorescent control [6] -0.114% [at 18.6 µM] | fluorescence, % of fluorescent control [8] -0.0586% [at 18.6 µM] | Potency [9]

FC(F)(F)c1ccccc1
inactive: outcome [1] | outcome [2] | outcome [3] | outcome [4] | outcome [6] | outcome [7] | outcome [8]

COC(=O)c1ccc(OC)cc1
inactive: outcome [1] | outcome [2] | outcome [3] | outcome [4] | outcome [5] | outcome [7] | outcome [8] | Potency [9]
